Experimental data from PubChem BioAssay AID588342 (National Center for Advancing Translational Sciences (NCATS), 2011).
The whole screen tested about 360,000 compounds, of which about 25,000 (6.9%) were called active. Not shown: some 9% with an inconclusive outcome. For the sample, actives were picked, then their nearest neighbours and some compounds at random. Values without a mark were called inactive. The call rests on the fitted dose curve; in most records, active means well fitted inhibition curve with a large enough effect; inconclusive means small, poorly fitted or top-dose-only effect; inactive means flat fitted curve, though single readings scatter.

Each compound was assayed against Luciferin 4-monooxygenase (Photinus pyralis) (UniProt P08659) (assay: qHTS profiling assay for firefly luciferase inhibitor/activator using purifed enzyme and Km concentrations of substrates (counterscreen for miR-21 project)). Conditions: purified FLuc, luminescence inhibition; series mostly up to 57.5 µM; activity change, negative = inhibition: at the top concentration.
In short: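 Purified P. pyralis luciferase, 10 nM final, with Km-level 10 uM D-luciferin and 10 uM ATP in 50 mM Tris acetate pH 7.5, 10 mM Mg acetate, 0.01% Tween-20, 0.05% BSA; 6-point qHTS titration about 60 µM downward; luminescence read.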
Further: nearly all actives have a fitted effect of over 55% in size.
Potency means the concentration at half of the fitted maximal effect.
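Wherever activity change, negative = inhibition is given: plate controls were vehicle for no effect and reference inhibitor for full effect.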

Sequence of Luciferin 4-monooxygenase (Photinus pyralis) (P08659 whole entry, looked up): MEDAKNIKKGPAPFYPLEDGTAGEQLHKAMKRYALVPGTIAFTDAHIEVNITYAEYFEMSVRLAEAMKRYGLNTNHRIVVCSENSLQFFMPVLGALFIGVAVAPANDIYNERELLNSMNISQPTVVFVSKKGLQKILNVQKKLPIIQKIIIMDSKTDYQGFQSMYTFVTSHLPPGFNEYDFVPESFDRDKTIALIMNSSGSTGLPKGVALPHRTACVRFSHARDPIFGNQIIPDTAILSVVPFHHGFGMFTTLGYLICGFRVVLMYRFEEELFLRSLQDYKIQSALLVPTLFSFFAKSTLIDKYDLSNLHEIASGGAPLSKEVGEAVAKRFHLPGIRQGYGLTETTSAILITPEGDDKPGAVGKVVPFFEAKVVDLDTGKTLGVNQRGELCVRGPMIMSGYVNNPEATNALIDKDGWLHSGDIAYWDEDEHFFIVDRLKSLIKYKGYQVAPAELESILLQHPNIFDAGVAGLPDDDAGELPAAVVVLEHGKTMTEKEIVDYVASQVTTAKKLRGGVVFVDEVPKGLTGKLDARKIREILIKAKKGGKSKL

Row | Structure (SMILES) | activity change, negative = inhibition [%] | Potency
1 | Nc1cccc(CCc2nc3ccccc3[nH]2)c1 | -21.6 | –
2 | Cn1cc([N+](=O)[O-])c(C(=O)Nc2ccc3c(c2)OCCO3)n1 | – | 16.9 µM (active)
3 | Cc1cc(C)cc(OCC(=O)Nc2c(C(=O)c3ccccc3)oc3ccccc23)c1 | 2.57 | –
4 | CC(=O)Nc1nc(C)c(-c2csc(Nc3ccc(S(N)(=O)=O)cc3)n2)s1 | -1.06 | –
5 | Cc1ccc(C(=O)Nc2c(C#N)c(C)c(C)n2Cc2ccccc2)cc1 | -1.22 | –
6 | O=C(O)c1ccc(/C=N/NC(=S)NCc2ccccc2)cc1 | -4 | –
7 | O=C(COc1coc(CN2CCN(c3ccccc3)CC2)cc1=O)Nc1ccccc1F | -0.456 | –
8 | Cn1c(=O)c2c(nc(SCC(=O)Nc3ccc(F)cc3)n2Cc2ccc(Cl)cc2)n(C)c1=O | -3.31 | –
9 | CCN(C(=O)CSc1nnc2ccccn12)C1CCS(=O)(=O)C1 (stereo unspecified) | 0.52 | –
10 | COc1ccc(OC)c(/C=C/C(=O)OCC(=O)Nc2ccc3c(c2)OCCO3)c1 | 0.779 | –
11 | Cc1cc2nc(SCCN3CCOCC3)[nH]c2cc1C | – | 19 µM (active)
12 | Cc1ccc2nc(N3CCN(C(=O)c4ccco4)CC3)sc2c1 | – | 10.7 µM (active)
13 | CCOC(=O)c1ccc(CN(Cc2ccccc2)S(=O)(=O)c2ccc(Cl)cc2)cc1 | -11.5 | –
14 | COc1ccccc1Cc1nc2ccccc2nc1SCC(=O)N1CCCc2ccccc21 | 1.12 | –
15 | CCc1nc(SCC(=O)NNC(=O)c2ccc(C)cc2)c2ccccc2n1 | -2.39 | –
16 | O=C(CNC(=O)c1ccco1)OCC(=O)c1ccccc1 | -3.69 | –
17 | CCN(CC)S(=O)(=O)c1ccc(N2CCOCC2)c(NC(=O)C2COc3ccccc3O2)c1 (stereo unspecified) | -2.19 | –
18 | COC(=O)c1ccc(S(=O)(=O)N2CCc3ccccc3C2)cc1 | 1.73 | –
19 | Cc1ccc2c(c1)N(CC(=O)N1CCOCC1)C(=O)CO2 | 2.75 | –
20 | COc1ccc(CNC(=O)c2cc3cccc(OC)c3oc2=O)cc1 | 1.19 | –
21 | Cc1ccc(CNC(=O)CCc2c(C)nc3nc(CNC(=O)OC(C)(C)C)nn3c2C)cc1 | -4.1 | –
22 | Cc1ccc(CNS(=O)(=O)c2ccc(-c3cc(C(F)(F)F)on3)s2)cc1 | 7.56 | –
23 | COc1ccccc1C(=O)Nc1c(C(=O)Nc2ccc(C)cc2)oc2ccccc12 | -0.534 | –
24 | COc1ccc2oc(=O)c(C(=O)NCc3ccccn3)cc2c1 | -18.7 | –
25 | Cc1cc(F)ccc1NS(=O)(=O)c1ccc(-n2cccn2)cc1 | -17.4 | –
26 | Cc1ccc(NC(=S)Nc2ncccc2C)c(C)c1 | – | 6.75 µM (active)
